# FMDV antiviral: antivirals against foot and mouth disease virus | 410,000 compounds, 1.2% hits | Potency, µM (doses to about 57.9 µM), for the others: at the highest dose activity change, negative = inhibition, hits mostly inhibitors | FMDV antiviral cell-based qHTS; calls by dose curve; tested in HEK293T cells; note: read-out not given here; potency is the fitted concentration of half-maximal effect; nearly all actives have a fitted effect of over 45% in size
# MARV entry inh: inhibitors of Marburg virus binding or cell entry. Marburg virus pseudotyped entry inhibition, cell reporter. Potency, µM (highest dose often 37.8 µM), without a hit: top-dose activity change, negative = inhibition, hits mostly inhibitors. 300,000 compounds, 1.8% hits; calls by dose curve; tested in HEK293 cells; note: potency is the fitted concentration of half-maximal effect
# HCMV inh: human cytomegalovirus inhibition. 410,000 compounds, 4.5% hits. HFF cells, HCMV-luciferase reporter, 72 h; stronger effect = lower value. AID 1259415. activity change, negative = inhibition, % at 57.5 µM; in the data active = activity change below about -60%; inconclusive = no clear call, values can overlap the other calls; inactive = above about -39%
#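 Two-dose cell screen: HFF monolayers treated with compounds and infected with luciferase-expressing HCMV at 1 PFU/cell, 72 h at 37C, then lysed for luciferase measurement.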
# LASV entry inh: inhibitors of Lassa virus binding or cell entry; Potency, µM (series often up to 37.9 µM), without a hit: top-dose activity change, negative = inhibition, actives largely listed as inhibitors; 300,000 compounds, 1.2% hits; Lassa virus pseudotype entry inhibition, cell reporter; calls by dose curve; tested in HEK293 cells; note: potency is the fitted concentration of half-maximal effect; nearly all actives have a fitted effect of over 50% in size
# HCV inh: HCV inhibition | Huh7.5.1 HCVcc-Cre infection, luciferase reporter, 44 h | Potency, µM (top dose mostly 41.8 µM), for the others: at the top dose activity change, negative = inhibition, usual class: inhibitors | 340,000 compounds, 3.4% hits | AID 651820; active = well fitted inhibition curve with a large enough effect; inconclusive = small, poorly fitted or top-dose-only effect, or another doubt; inactive = no such curve, though single readings can be large or run the other way; note: potency is the fitted concentration of half-maximal effect
#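 Infectious HCVcc-Cre (~0.5 moi) was added to cells just after compound, with cells seeded 4 h earlier at 1,000 per well. Luciferase activity after 44 h culture reported infection; substrate was incubated 15 min at room temperature before reading.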
# Numbers without * were called inactive; ? = inconclusive; / = no result shown; + = active, no number; ! = a repeat was not active; [ ] = another dose, or the depositor's remark. Compounds with a hit are over-represented: about 7.9% of the library has one in this group of screens. % is set by controls: 0 for no effect and ±100 for the full control effect.
SMILES,FMDV antiviral,MARV entry inh,HCMV inh,LASV entry inh,HCV inh
CC(=O)C1=CCC(c2ccc(Cl)cc2)N(S(=O)(=O)c2ccccc2)C1 (stereo unspecified),?,/,-32,/,/
Cc1cccc(N2C(=O)N3[C@H](c4ccc(Br)cc4)[C@@H]4C(=O)N(C(C)(C)C)C(=O)[C@@H]4[C@]3(C)C2=O)c1,-17%,/,10,/,11%
COc1ccccc1Nc1nc(NCCCN(C)C)nc(N)c1[N+](=O)[O-],-25%,?,-28,-29%,?
COc1ccc(N2CC(NC(=O)COc3ccc4ccccc4c3)CC2=O)cc1OC (stereo unspecified),-4%,/,-1,-6%[46.1 µM],/
O=C(CN1C(=O)NC2(CCc3ccccc32)C1=O)NCc1ccc(Cl)cc1 (stereo unspecified),-14%,/,-9,/,-4%
Cc1nc2scc(-c3ccc(Cl)cc3)c2c(=O)n1N,-18%,-19%[46.1 µM],?,8%,0%
O=C(Nc1ccc(Cl)c(S(=O)(=O)N2CCOCC2)c1)c1ccc(OCC2CCCO2)cc1 (stereo unspecified),7.9µM*,2.2µM*,/,?,?
CN(C)c1ncc2nc(-c3cc(F)cc(F)c3)c(=O)n(C3CC3)c2n1,-9%,/,/,/,/
O=S(=O)(c1cc(F)ccc1F)N1CCN(c2ncccn2)CC1,-19%,-4%[46.1 µM],-19,-4%[46.1 µM],4%
O=C(Nc1cccc(Cl)c1)c1ccc2c(=O)n3c(nc2c1)CCCCC3,-38%,?,-26,?,8.9µM*
COc1ccc(/C=C\c2onc(C)c2S(=O)(=O)N2CCC(C(=O)Nc3cccc(OC)c3)CC2)cc1,14µM*,?,-27,?,/
CC(C)c1ccc(NC(=O)[C@H](Cc2c[nH]c3ccccc23)NC(=O)[C@@H]2Cc3ccccc3CN2)cc1,3%,/,/,/,4.5µM*
COc1ccc(CN2CCNC(=O)C2CC(=O)NCC(C)(C)N2CCOCC2)cc1C (stereo unspecified),13%,-15%[46.1 µM],0,1%[46.1 µM],9%
CCN(Cc1ccccc1)S(=O)(=O)c1ccc(C(=O)N(CCCN(C)C)c2nc3cc(C)cc(C)c3s2)cc1,-22%,10µM*,-37,?,10µM*
Cc1cc(C(=O)OCC(=O)Nc2cc(S(=O)(=O)N(C)C)ccc2Cl)c2ccccc2n1,-21%,13%,28,-24%,12%
COCCN1CCN(C(=O)c2cnn(-c3nccc(-c4ccccc4F)n3)c2-c2ccco2)CC1,0%,/,/,/,/
Cc1ccc2nc(SCC(=O)NCc3ccc4c(c3)OCO4)nc(=O)n2c1,-14%,6%,-36,0%[46.1 µM],20%
O=C(NCc1cccnc1)c1cnn(-c2ncc3c(n2)-c2ccccc2CCC3)c1C1CC1,-14%,/,/,/,/
CCOc1cc(CNC(=O)NC2COc3ccc(OC)cc3C2)cc(OCC)c1OCC (stereo unspecified),-10%,/,-6,0%[46.1 µM],/
C#CCn1cc(/C=N/Nc2nc3ccccc3[nH]2)c2ccccc21,-16%,?,-69*,?,?
Cc1[nH]c2c(ccc3ccccc32)c1C1C(CCN)C1(C)C (stereo unspecified),?,26µM*,-11,?,?
CN(Cc1cnc2nc(N)nc(N)c2n1)c1ccc(C(=O)N[C@@H](CCC(=O)O)C(=O)O)cc1,?,0.04µM*!,-99*,?,?
CCOc1ccc(NC(=O)C2CCN(S(=O)(=O)c3c(C)noc3C)CC2)cc1,-12%,/,4,/,-8%
Cc1ccc(S(=O)(=O)N2CCOC2CNC(=O)C(=O)NCCc2c[nH]c3ccccc23)cc1 (stereo unspecified),?,/,-80*,/,?
O=C(NCCCN1CCOCC1)c1onc(CSc2ccncc2)c1C(=O)NCCCN1CCOCC1,1%,/,12,/,9%
SMILES,FMDV antiviral,MARV entry inh,HCMV inh,LASV entry inh,HCV inh
NCCC(=O)N1c2ccccc2Sc2ccc(Cl)cc21,-26%,/,35,/,?
Nc1ccc(N=Nc2ccccc2)cc1,3%,?,24,?,-9%
COC(=O)C=CC(=NNc1ccccc1)c1ccccc1,-20%,?,46,-17%[46.1 µM],22µM*
Cn1c(N)c(S(=O)(=O)N2CCN(c3ccccc3Cl)CC2)c(=O)n(C)c1=O,-12%,?,/,14%,39%
Cc1cc(C)n(C(C)CC(=O)NCc2ccccc2C)n1 (stereo unspecified),-11%,/,8,8%[46.1 µM],/
CC1CC(C)CN(S(=O)(=O)c2ccc(C(=O)Nc3nnc(-c4cccs4)o3)cc2)C1 (stereo unspecified),-22%,7.9µM*,-70*,?,?
CC(NC(=O)c1ccco1)c1nnc2n1CCN(Cc1cccc(Cl)c1)CC2 (stereo unspecified),-1%,/,/,/,/
Cc1ccc(-n2ncc3c(N4CCCCC4)ncnc32)cc1Cl,25µM*,/,-89*,?,/
CCCCCCc1nc(C(N)=O)c2[nH]c(=O)n(-c3ccc(OCC)cc3)c2n1,-16%,/,/,/,-22%
Cn1cccc1/C=N/NC(=O)Cc1ccccc1,23%,-11%[46.1 µM],22,7%[46.1 µM],-7%
CC(NC(=O)c1ccc(NC(=O)CC2SC(N3CCCC3)=NC2=O)cc1)c1ccc(S(N)(=O)=O)cc1 (stereo unspecified),-14%,22%,-28,-4%,-5%
CCCC(=O)Nc1sc2c(c1C(=O)OC)C(C(=O)OC)CC2 (stereo unspecified),-5%,?,27,-15%,?
Cc1ccn(CCC(=O)NC2CCCc3c2cnn3-c2cccc(C)c2C)n1 (stereo unspecified),-11%,/,?,/,-8%
COc1ccc(S(=O)(=O)N2N=C(c3ccc(NS(C)(=O)=O)cc3)CC2c2ccco2)cc1 (stereo unspecified),-7%,10%,-25,0.65µM*,4%
COc1ccc(NC(=O)C(NS(=O)(=O)c2ccc3c(c2)CCCC(=O)N3)C(C)C)c(OC)c1 (stereo unspecified),5%,/,5,9%[46.1 µM],/
CC(=NNc1nc2ccccc2s1)c1ncccn1,-16%,?,-97*,1µM*,?
CN(C)CCCNC(=O)/C(=N\O)c1ccccc1,0%,13%,4,0%,10%
CN(C)c1cccc(C(=O)Nc2ccc3nc4n(c(=O)c3c2)CCCCC4)c1,0%,/,3,/,?
Cc1ccc(/C=C2\SC(=S)N(CCCC(=O)Nc3ccc(O)cc3)C2=O)cc1,-5%,14%[46.1 µM],-95*,?,-29%
CN(C)CC(=O)N1c2ccccc2Sc2ccc(Cl)cc21,-11%,-18%[46.1 µM],-64*,1%,?
COC(=O)[C@@H]1[C@@H](CO)[C@@H]2Cn3c(ccc(Br)c3=O)[C@@H]2N1C,/,/,0,/,/
COc1ccccc1Nc1cc(C)nc2nc(-c3ccccc3)nn12,-4%,/,-86*,-28%[46.1 µM],/
Cc1ccc(-n2ncc3c2CCCC3NC(=O)CCc2c(C)noc2C)cc1C (stereo unspecified),-1%,-26%,?,-20%,/
CC(=O)c1ccc(NC(=O)C(C)OC(=O)c2ccc(NS(=O)(=O)c3ccc(F)c(F)c3)cc2)cc1 (stereo unspecified),-6%,-9%,-37,11%,13µM*
COC(=O)C[C@@H]1C[C@H]2c3cc(N(C)C)ccc3O[C@H]2[C@H](CO)O1,-17%,/,/,/,/
Cc1ccccc1CN1C[C@@H]2C[C@@H](c3cn[nH]c3-c3ccccc3)N3CCC[C@@]23C1=O,10%,?,-66*,?,13µM*
Cc1cc(NC(=O)CCCn2ccc([N+](=O)[O-])n2)n(Cc2ccc(F)cc2)n1,-21%,-3%[46.1 µM],-84*,-19%,?
COc1ccc(NC(=O)c2cccc(N3C(=O)C4C5C=CC(C5)C4C3=O)c2)cc1Cl (stereo unspecified),?,12%[46.1 µM],13,-27%,10µM*
O=C(Nc1nc(-c2ccc3ccccc3c2)cs1)c1ccc(N2C(=O)CCC2=O)cc1,?,0%,-71*,5%,-25%

# Assay outcomes as filed in PubChem BioAssay.
